Test results published in the supplement of paper PMC11732987, “Enantioselective OTUD7B fragment discovery through chemoproteomics screening and high-throughput optimisation” (Communications Chemistry, 2025).

Tests used:
Experiment in all cases: log2 ratio of Biotin-Ahx-Ub-VS probe labelling (fragment/DMSO); higher = less target engagement (more negative = stronger competition), active = hit call of the paper (q ≤ 0.05, log2 ratio ≤ -1)
Conditions in all cases: compound concentration: 200 uM; treatment time: 3 h
USP19 = biological target: T1, USP19 (UniProt O94966)
T1 sequence (whole entry): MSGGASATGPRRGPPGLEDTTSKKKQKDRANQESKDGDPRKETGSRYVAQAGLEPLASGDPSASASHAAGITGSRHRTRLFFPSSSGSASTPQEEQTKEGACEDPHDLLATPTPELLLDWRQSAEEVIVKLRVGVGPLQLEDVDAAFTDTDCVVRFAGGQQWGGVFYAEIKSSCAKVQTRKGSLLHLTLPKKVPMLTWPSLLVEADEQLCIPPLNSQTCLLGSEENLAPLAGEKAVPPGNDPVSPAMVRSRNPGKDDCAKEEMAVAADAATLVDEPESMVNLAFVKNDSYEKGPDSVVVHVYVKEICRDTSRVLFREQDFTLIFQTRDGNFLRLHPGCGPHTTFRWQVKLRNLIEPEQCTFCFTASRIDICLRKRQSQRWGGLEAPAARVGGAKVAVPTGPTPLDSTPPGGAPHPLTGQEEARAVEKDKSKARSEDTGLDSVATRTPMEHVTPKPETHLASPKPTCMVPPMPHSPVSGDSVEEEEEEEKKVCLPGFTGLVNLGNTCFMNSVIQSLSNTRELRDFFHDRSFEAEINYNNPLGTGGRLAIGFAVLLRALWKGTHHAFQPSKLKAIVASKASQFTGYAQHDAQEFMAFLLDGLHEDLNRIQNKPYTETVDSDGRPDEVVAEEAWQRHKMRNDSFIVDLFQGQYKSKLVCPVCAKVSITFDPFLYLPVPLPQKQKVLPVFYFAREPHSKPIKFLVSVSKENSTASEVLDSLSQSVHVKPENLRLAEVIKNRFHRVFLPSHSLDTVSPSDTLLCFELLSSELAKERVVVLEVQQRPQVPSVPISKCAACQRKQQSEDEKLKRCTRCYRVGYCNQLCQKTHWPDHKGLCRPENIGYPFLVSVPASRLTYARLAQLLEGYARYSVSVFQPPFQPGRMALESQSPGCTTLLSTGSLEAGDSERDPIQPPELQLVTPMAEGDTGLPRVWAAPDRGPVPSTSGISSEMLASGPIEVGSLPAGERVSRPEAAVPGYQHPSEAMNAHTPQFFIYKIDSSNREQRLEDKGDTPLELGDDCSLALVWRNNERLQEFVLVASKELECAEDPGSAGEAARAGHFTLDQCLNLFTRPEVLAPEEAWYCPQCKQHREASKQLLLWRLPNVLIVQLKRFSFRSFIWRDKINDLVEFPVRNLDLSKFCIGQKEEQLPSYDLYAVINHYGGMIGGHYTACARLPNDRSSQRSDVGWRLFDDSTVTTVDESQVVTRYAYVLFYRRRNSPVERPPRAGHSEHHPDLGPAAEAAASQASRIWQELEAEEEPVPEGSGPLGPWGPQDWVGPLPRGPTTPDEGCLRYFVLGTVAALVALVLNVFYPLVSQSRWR
Procedure, shortened: (§1)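 HEK293T lysate (495 µg per sample, in Tris/CHAPS/IGEPAL buffer with protease inhibitors) was treated in triplicate with fragment at 200 µM or with DMSO for 3 h. It was then treated with Biotin-Ahx-Ub-VS (0.5 µM final) for 1 h. Labelled DUBs were NeutrAvidin-enriched, digested with LysC and trypsin, and run by diaPASEF LC-MS/MS. Spectronaut label-free quantities were global-median-normalised. Values are average log2 ratios fragment/DMSO by unpaired t-test, using proteins with ≥2 unique peptides.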

USP24 = USP24 (UniProt Q9UPU5)
USP24, sequence (Q9UPU5 whole entry): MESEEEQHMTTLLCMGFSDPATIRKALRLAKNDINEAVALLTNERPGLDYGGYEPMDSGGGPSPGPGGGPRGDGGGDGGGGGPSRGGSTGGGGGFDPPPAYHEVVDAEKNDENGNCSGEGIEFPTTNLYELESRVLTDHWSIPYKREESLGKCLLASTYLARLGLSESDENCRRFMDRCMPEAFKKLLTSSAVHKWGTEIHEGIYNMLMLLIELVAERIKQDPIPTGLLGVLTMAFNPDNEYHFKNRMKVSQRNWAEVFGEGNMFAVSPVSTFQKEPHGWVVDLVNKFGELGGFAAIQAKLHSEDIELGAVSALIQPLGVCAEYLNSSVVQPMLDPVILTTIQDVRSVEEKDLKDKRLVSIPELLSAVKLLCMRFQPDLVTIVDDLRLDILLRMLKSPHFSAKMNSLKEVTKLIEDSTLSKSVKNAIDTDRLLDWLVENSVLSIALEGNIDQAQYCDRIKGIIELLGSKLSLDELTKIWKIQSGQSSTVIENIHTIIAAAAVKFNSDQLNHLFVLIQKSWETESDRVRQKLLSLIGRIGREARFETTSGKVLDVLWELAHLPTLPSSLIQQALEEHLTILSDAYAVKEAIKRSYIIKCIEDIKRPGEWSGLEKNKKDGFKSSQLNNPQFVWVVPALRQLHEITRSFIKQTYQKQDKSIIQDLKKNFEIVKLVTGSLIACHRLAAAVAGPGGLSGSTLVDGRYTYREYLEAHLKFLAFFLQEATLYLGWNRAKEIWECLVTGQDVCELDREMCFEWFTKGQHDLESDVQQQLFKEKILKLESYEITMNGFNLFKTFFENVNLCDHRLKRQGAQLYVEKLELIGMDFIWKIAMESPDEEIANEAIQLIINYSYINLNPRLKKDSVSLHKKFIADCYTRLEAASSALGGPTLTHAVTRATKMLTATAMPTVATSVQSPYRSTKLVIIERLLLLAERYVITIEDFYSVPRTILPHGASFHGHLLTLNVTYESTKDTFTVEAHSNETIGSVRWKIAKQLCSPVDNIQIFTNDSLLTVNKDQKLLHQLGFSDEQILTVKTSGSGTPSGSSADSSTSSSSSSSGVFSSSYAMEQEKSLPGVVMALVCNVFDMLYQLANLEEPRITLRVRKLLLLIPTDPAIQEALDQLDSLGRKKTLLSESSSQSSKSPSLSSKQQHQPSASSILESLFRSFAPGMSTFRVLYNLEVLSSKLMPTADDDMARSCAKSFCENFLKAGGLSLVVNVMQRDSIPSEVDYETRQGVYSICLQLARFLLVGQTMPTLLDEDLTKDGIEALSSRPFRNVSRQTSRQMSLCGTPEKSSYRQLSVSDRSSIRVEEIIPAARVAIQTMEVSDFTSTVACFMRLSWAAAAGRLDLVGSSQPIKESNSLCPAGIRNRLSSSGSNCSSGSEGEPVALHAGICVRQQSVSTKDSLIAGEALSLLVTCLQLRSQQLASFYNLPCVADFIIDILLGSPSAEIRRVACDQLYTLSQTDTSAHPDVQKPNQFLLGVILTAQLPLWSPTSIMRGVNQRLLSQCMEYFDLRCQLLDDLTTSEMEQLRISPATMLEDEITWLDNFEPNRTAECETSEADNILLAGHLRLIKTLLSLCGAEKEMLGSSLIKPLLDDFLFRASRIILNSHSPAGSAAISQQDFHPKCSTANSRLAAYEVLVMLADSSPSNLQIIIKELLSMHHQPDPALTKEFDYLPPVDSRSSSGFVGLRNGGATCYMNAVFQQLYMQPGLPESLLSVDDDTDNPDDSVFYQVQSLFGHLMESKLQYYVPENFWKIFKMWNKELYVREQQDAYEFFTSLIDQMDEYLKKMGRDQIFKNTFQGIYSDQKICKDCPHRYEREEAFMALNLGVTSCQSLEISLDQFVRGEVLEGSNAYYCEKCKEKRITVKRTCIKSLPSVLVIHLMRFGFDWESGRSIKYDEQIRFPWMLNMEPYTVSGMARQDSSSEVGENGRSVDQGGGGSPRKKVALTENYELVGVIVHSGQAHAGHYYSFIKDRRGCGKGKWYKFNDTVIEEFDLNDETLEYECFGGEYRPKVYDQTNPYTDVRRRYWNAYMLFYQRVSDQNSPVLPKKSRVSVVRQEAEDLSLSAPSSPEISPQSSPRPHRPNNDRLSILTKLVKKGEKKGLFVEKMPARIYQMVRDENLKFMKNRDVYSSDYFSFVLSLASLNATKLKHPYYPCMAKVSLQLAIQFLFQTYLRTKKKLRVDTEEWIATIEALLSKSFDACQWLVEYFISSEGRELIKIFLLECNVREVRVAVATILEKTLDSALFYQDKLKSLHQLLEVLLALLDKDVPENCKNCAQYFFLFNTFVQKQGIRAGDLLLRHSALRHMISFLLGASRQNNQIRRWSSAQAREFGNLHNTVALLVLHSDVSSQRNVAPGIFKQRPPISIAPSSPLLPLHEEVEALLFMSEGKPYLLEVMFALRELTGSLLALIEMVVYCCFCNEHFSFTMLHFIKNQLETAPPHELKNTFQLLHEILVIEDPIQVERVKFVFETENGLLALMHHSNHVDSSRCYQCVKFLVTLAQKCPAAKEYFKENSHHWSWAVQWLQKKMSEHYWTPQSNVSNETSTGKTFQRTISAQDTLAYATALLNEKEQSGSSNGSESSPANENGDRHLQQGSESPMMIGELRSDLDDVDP
Procedure, shortened: as §1

USP25 = biological target: T2, USP25 (UniProt Q9UHP3)
T2 sequence (whole entry): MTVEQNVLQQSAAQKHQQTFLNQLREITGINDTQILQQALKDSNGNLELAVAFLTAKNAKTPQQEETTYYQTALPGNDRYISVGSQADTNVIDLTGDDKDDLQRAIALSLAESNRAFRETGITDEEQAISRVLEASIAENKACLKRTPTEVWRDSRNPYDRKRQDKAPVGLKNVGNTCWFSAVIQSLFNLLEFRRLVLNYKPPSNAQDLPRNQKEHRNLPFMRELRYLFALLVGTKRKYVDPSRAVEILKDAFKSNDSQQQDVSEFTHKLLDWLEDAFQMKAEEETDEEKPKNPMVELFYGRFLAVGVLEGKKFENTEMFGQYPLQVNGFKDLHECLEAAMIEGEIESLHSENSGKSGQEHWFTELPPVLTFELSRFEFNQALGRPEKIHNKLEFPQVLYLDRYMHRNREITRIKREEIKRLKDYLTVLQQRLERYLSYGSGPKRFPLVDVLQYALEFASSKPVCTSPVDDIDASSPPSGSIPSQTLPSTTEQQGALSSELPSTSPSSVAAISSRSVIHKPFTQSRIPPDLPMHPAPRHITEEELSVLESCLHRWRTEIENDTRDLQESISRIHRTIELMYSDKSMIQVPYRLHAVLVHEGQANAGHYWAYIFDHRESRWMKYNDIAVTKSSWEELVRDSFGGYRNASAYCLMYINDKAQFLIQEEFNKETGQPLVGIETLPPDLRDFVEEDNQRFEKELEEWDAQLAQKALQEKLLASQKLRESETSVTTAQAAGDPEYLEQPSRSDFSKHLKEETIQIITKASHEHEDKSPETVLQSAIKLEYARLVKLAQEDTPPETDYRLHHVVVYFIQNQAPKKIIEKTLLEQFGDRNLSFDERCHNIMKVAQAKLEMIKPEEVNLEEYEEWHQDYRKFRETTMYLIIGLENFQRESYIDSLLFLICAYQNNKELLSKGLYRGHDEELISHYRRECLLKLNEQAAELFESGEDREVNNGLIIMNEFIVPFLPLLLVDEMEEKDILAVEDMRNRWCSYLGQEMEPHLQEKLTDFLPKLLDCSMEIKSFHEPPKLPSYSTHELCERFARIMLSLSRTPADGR
Procedure, shortened: as §1

USP28 = biological target: T3, USP28 (UniProt Q96RU2)
T3 sequence (whole entry): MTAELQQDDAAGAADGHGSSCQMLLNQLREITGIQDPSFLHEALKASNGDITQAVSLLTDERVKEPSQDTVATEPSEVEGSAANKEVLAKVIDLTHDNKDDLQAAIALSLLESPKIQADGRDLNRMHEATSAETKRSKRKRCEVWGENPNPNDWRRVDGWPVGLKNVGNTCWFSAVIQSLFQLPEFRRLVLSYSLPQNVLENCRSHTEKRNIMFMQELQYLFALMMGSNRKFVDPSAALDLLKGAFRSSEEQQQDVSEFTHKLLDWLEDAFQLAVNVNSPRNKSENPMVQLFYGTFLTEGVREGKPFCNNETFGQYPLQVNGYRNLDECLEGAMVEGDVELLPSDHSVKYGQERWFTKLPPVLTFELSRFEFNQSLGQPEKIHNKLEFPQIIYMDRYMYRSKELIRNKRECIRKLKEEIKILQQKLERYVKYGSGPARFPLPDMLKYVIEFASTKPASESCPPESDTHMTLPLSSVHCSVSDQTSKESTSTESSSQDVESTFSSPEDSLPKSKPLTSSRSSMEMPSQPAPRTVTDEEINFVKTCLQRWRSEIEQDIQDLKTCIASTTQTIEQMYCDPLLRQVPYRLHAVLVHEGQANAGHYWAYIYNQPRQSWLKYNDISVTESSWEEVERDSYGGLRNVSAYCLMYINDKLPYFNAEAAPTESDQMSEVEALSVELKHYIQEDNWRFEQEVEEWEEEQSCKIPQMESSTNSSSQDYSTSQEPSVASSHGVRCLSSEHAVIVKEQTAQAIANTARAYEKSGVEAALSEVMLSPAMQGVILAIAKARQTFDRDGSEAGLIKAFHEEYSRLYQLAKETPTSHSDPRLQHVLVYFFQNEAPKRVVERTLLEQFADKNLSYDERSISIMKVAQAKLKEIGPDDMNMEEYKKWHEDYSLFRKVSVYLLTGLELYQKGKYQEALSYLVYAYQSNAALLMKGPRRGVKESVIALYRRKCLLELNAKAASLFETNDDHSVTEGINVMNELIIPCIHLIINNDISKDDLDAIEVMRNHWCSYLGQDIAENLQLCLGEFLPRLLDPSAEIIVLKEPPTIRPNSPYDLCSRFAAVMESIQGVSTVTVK
Procedure, shortened: as §1

Measured: log2 ratio of Biotin-Ahx-Ub-VS probe labelling

O=C(CCl)NCCC1COCCO1 (centres undefined)
inactive: USP19 -0.207 | USP24 -0.21 | USP25 -0.158 | USP28 -0.225
